Holding throughout (experiment): PBM; 200 nM protein, PBS
Conditions in all cases: dsDNA, one strand shown

For test [1], the target named is T1, VENTX (Homo sapiens, UniProt O95231 78-163, R121Q).
T1 sequence: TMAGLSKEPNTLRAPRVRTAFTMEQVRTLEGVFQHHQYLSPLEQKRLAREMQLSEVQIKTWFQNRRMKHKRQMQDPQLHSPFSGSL

For test [2], the target named is T2, VENTX (Homo sapiens, UniProt O95231 78-163).
T2 sequence: T1 sequence with Q44R

The target in test [3] is HOXB9 (Homo sapiens, UniProt P17482 171-250, T197M).
The target of test [4] is HOXA4 (Homo sapiens, UniProt Q00056 201-287, W262R).
Test [5] concerns the target HOXC9 (Homo sapiens, UniProt P31274 178-260, K195R).
The target in test [6] is HOXA7 (Homo sapiens, UniProt P31268 116-202).
For test [7], the target named is T3, VENTX (Homo sapiens, UniProt O95231 78-163, Y115F).
T3 sequence: T1 sequence with Y38F, Q44R

Test [8] concerns the target HOXB6 (Homo sapiens, UniProt P17509 132-218, K202E).
For test [9], the target named is HOXA2 (Homo sapiens, UniProt O43364 129-215, R185T).
In test [10] the target is HOXA4 (Homo sapiens, UniProt Q00056 201-287, R217L).
Test [11] concerns the target HOXB9 (Homo sapiens, UniProt P17482 171-250).
For test [12], the target named is HOXC9 (Homo sapiens, UniProt P31274 178-260).
Test [13] has as its target HOXC9 (Homo sapiens, UniProt P31274 178-260, R193K).
Test [14] has as its target HOXA2 (Homo sapiens, UniProt O43364 129-215, R185K).
The target of test [15] is HOXA4 (Homo sapiens, UniProt Q00056 201-287).
Test [16] deals with HOXC10 (Homo sapiens, UniProt Q9NYD6 254-340, K271E).
Test [17] has as its target HOXB9 (Homo sapiens, UniProt P17482 171-250, R186Q).
Test [18] concerns the target HOXC9 (Homo sapiens, UniProt P31274 178-260, R222W).
Test [19] deals with HOXA2 (Homo sapiens, UniProt O43364 129-215, Y150S).
Test [20] deals with HOXA7 (Homo sapiens, UniProt P31268 116-202, W177C).
Test [21] addresses HOXA4 (Homo sapiens, UniProt Q00056 201-287, W262F).
Test [22] has as its target HOXA2 (Homo sapiens, UniProt O43364 129-215).
Test [23] has as its target HOXB6 (Homo sapiens, UniProt P17509 132-218).
Test [24] has as its target ALX4 (Homo sapiens, UniProt Q9H161 200-286).
Test [25] concerns the target ALX4 (Homo sapiens, UniProt Q9H161 200-286, Q225E).
In test [26] the target is VAX1 (Homo sapiens, UniProt Q5SQQ9 86-172).
The target in test [27] is VAX1 (Homo sapiens, UniProt Q5SQQ9 86-172, T142I).
The target in test [28] is VAX1 (Homo sapiens, UniProt Q5SQQ9 86-172, K157R).
Test [29] addresses T4, PAX4 (Homo sapiens, UniProt O43316 9-242, R200K).
T4 sequence: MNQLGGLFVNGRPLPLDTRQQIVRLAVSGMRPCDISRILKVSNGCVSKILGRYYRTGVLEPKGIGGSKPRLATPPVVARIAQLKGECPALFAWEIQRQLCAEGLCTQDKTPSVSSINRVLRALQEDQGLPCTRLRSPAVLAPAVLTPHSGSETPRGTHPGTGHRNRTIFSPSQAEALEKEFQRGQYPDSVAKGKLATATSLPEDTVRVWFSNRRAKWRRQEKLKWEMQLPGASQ

Test [30] concerns the target T5, PAX4 (Homo sapiens, UniProt O43316 9-242, R227W).
T5 sequence: T4 sequence with K192R, R219W

Test [31] concerns the target PRRX1 (Homo sapiens, UniProt P54821 80-166, F113S).
Test [32] has as its target PRRX1 (Homo sapiens, UniProt P54821 80-166).
In test [33] the target is HOXC10 (Homo sapiens, UniProt Q9NYD6 254-340).

Where a chain is given by its changes, count along the chain named.

Chain of HOXB9 (Homo sapiens, UniProt P17482 171-250, T197M) (P17482 171-250 T197M): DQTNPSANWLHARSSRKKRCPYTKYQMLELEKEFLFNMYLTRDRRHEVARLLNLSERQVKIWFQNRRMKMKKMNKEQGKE
Chain of HOXB9 (Homo sapiens, UniProt P17482 171-250, R186Q) (P17482 171-250 R186Q): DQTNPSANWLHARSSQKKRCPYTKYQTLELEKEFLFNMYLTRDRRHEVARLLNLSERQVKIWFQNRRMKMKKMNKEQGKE
Chain of HOXB6 (Homo sapiens, UniProt P17509 132-218, K202E) (P17509 132-218 K202E): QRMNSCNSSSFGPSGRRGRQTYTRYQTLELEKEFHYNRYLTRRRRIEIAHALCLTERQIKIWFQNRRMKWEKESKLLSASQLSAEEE
Chain of HOXB9 (Homo sapiens, UniProt P17482 171-250) (P17482 171-250): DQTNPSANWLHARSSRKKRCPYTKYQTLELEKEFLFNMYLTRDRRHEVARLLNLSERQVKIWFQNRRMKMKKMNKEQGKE
Chain of HOXC9 (Homo sapiens, UniProt P31274 178-260, R193K) (P31274 178-260 R193K): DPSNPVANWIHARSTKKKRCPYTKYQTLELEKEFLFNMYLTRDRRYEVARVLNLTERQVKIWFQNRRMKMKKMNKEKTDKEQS
Chain of HOXA4 (Homo sapiens, UniProt Q00056 201-287, W262F) (Q00056 201-287 W262F): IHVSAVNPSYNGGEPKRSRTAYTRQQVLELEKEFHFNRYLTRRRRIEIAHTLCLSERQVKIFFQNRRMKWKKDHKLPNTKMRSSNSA
Chain of HOXB6 (Homo sapiens, UniProt P17509 132-218) (P17509 132-218): as the sequence (P17509 132-218 K202E) above, with E71K counted along it
Chain of HOXC9 (Homo sapiens, UniProt P31274 178-260, R222W) (P31274 178-260 R222W): as the sequence (P31274 178-260 R193K) above, with K16R, R45W counted along it
Chain of HOXC9 (Homo sapiens, UniProt P31274 178-260, K195R) (P31274 178-260 K195R): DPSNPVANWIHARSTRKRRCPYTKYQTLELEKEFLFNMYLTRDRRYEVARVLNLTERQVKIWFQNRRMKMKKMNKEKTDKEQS
Chain of HOXC9 (Homo sapiens, UniProt P31274 178-260) (P31274 178-260): as the sequence (P31274 178-260 R193K) above, with K16R counted along it
Chain of HOXA2 (Homo sapiens, UniProt O43364 129-215) (O43364 129-215): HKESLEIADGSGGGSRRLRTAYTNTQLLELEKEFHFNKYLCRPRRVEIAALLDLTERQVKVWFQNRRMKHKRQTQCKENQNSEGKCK
Chain of HOXC10 (Homo sapiens, UniProt Q9NYD6 254-340, K271E) (Q9NYD6 254-340 K271E): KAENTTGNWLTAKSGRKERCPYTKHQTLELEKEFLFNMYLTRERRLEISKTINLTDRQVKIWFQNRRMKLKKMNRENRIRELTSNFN
Chain of HOXA2 (Homo sapiens, UniProt O43364 129-215, R185K) (O43364 129-215 R185K): as the sequence (O43364 129-215) above, with R57K counted along it
Chain of HOXA4 (Homo sapiens, UniProt Q00056 201-287) (Q00056 201-287): as the sequence (Q00056 201-287 W262F) above, with F62W counted along it
Chain of HOXA7 (Homo sapiens, UniProt P31268 116-202) (P31268 116-202): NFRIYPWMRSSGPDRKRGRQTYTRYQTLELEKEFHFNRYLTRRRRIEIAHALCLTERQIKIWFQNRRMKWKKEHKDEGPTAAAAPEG
Chain of HOXA4 (Homo sapiens, UniProt Q00056 201-287, W262R) (Q00056 201-287 W262R): as the sequence (Q00056 201-287 W262F) above, with F62R counted along it
Chain of HOXA2 (Homo sapiens, UniProt O43364 129-215, R185T) (O43364 129-215 R185T): as the sequence (O43364 129-215) above, with R57T counted along it
Chain of HOXA4 (Homo sapiens, UniProt Q00056 201-287, R217L) (Q00056 201-287 R217L): as the sequence (Q00056 201-287 W262F) above, with R17L, F62W counted along it
Chain of HOXA2 (Homo sapiens, UniProt O43364 129-215, Y150S) (O43364 129-215 Y150S): as the sequence (O43364 129-215) above, with Y22S counted along it
Chain of HOXA7 (Homo sapiens, UniProt P31268 116-202, W177C) (P31268 116-202 W177C): as the sequence (P31268 116-202) above, with W62C counted along it
Chain of VAX1 (Homo sapiens, UniProt Q5SQQ9 86-172, T142I) (Q5SQQ9 86-172 T142I): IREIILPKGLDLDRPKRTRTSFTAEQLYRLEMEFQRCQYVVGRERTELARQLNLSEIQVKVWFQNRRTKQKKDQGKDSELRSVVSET
Chain of HOXC10 (Homo sapiens, UniProt Q9NYD6 254-340) (Q9NYD6 254-340): as the sequence (Q9NYD6 254-340 K271E) above, with E18K counted along it
Chain of ALX4 (Homo sapiens, UniProt Q9H161 200-286, Q225E) (Q9H161 200-286 Q225E): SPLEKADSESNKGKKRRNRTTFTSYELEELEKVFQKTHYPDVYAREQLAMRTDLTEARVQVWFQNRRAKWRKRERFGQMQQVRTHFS
Chain of PRRX1 (Homo sapiens, UniProt P54821 80-166) (P54821 80-166): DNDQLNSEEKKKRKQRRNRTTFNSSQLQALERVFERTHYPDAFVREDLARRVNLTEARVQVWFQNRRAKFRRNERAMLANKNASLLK
Chain of PRRX1 (Homo sapiens, UniProt P54821 80-166, F113S) (P54821 80-166 F113S): as the sequence (P54821 80-166) above, with F34S counted along it
Chain of ALX4 (Homo sapiens, UniProt Q9H161 200-286) (Q9H161 200-286): as the sequence (Q9H161 200-286 Q225E) above, with E26Q counted along it
Chain of VAX1 (Homo sapiens, UniProt Q5SQQ9 86-172, K157R) (Q5SQQ9 86-172 K157R): as the sequence (Q5SQQ9 86-172 T142I) above, with I57T, K72R counted along it
Chain of VAX1 (Homo sapiens, UniProt Q5SQQ9 86-172) (Q5SQQ9 86-172): as the sequence (Q5SQQ9 86-172 T142I) above, with I57T counted along it

With AATGTATC, the binding signal in test [1] is 9.76 upbm affinity estimate (log intensity, higher = more binding, comparable within an allelic series); in [2], 10.1 upbm affinity estimate (log intensity, higher = more binding, comparable within an allelic series).

For TAATGTGA, the binding signal in test [1] was 10.5 upbm affinity estimate (log intensity, higher = more binding, comparable within an allelic series).

As to CCATTAAC, the binding signal in test [1] is 12.1 upbm affinity estimate (log intensity, higher = more binding, comparable within an allelic series); in test [3], 9.99 upbm affinity estimate (log intensity, higher = more binding, comparable within an allelic series); in test [4] it was 10.6 upbm affinity estimate (log intensity, higher = more binding, comparable within an allelic series); in test [5], 12.7 upbm affinity estimate (log intensity, higher = more binding, comparable within an allelic series); in test [2], 12.6 upbm affinity estimate (log intensity, higher = more binding, comparable within an allelic series); in [6], 11.5 upbm affinity estimate (log intensity, higher = more binding, comparable within an allelic series). For the same sequence, the binding signal is 11.7 upbm affinity estimate (log intensity, higher = more binding, comparable within an allelic series) in test [7]; 10.1 upbm affinity estimate (log intensity, higher = more binding, comparable within an allelic series) in test [8]; 12.1 upbm affinity estimate (log intensity, higher = more binding, comparable within an allelic series) in [9]; 12 upbm affinity estimate (log intensity, higher = more binding, comparable within an allelic series) in [10]; 11.7 upbm affinity estimate (log intensity, higher = more binding, comparable within an allelic series) in [11]; 12.7 upbm affinity estimate (log intensity, higher = more binding, comparable within an allelic series) in test [12]. The binding signal in test [13] is 12.7 upbm affinity estimate (log intensity, higher = more binding, comparable within an allelic series); in [14], 13.1 upbm affinity estimate (log intensity, higher = more binding, comparable within an allelic series); in test [15], 13.8 upbm affinity estimate (log intensity, higher = more binding, comparable within an allelic series); in test [16], 11.9 upbm affinity estimate (log intensity, higher = more binding, comparable within an allelic series); in test [17] it was 11.6 upbm affinity estimate (log intensity, higher = more binding, comparable within an allelic series); in test [18], 11 upbm affinity estimate (log intensity, higher = more binding, comparable within an allelic series). Besides, the binding signal was 10.7 upbm affinity estimate (log intensity, higher = more binding, comparable within an allelic series) in test [19]; 8.86 upbm affinity estimate (log intensity, higher = more binding, comparable within an allelic series) in test [20]; 11.5 upbm affinity estimate (log intensity, higher = more binding, comparable within an allelic series) in test [21]; 12 upbm affinity estimate (log intensity, higher = more binding, comparable within an allelic series) in test [22]; 12 upbm affinity estimate (log intensity, higher = more binding, comparable within an allelic series) in [23].

Consider AGTTAATG, for which the binding signal in test [1] was 11.5 upbm affinity estimate (log intensity, higher = more binding, comparable within an allelic series); in [5] it was 12.5 upbm affinity estimate (log intensity, higher = more binding, comparable within an allelic series); in test [2], 12.4 upbm affinity estimate (log intensity, higher = more binding, comparable within an allelic series); in test [7], 11.4 upbm affinity estimate (log intensity, higher = more binding, comparable within an allelic series); in test [8], 9.94 upbm affinity estimate (log intensity, higher = more binding, comparable within an allelic series); in [12], 12.5 upbm affinity estimate (log intensity, higher = more binding, comparable within an allelic series). For the same sequence, the binding signal in [13] is 12.5 upbm affinity estimate (log intensity, higher = more binding, comparable within an allelic series); in test [18], 10.8 upbm affinity estimate (log intensity, higher = more binding, comparable within an allelic series); in [21], 11.4 upbm affinity estimate (log intensity, higher = more binding, comparable within an allelic series); in [23], 11.7 upbm affinity estimate (log intensity, higher = more binding, comparable within an allelic series).

As to CACGGGGG, the binding signal in test [1] is 7.84 upbm affinity estimate (log intensity, higher = more binding, comparable within an allelic series); in [3] it was 8.4 upbm affinity estimate (log intensity, higher = more binding, comparable within an allelic series); in test [2], 7.81 upbm affinity estimate (log intensity, higher = more binding, comparable within an allelic series); in [24], 7.67 upbm affinity estimate (log intensity, higher = more binding, comparable within an allelic series); in [7], 7.86 upbm affinity estimate (log intensity, higher = more binding, comparable within an allelic series); in [25] it was 7.96 upbm affinity estimate (log intensity, higher = more binding, comparable within an allelic series). Further, the binding signal in test [9] was 7.01 upbm affinity estimate (log intensity, higher = more binding, comparable within an allelic series); in test [11], 8.3 upbm affinity estimate (log intensity, higher = more binding, comparable within an allelic series); in [14], 10.1 upbm affinity estimate (log intensity, higher = more binding, comparable within an allelic series); in test [26], 7.17 upbm affinity estimate (log intensity, higher = more binding, comparable within an allelic series); in test [17], 8.26 upbm affinity estimate (log intensity, higher = more binding, comparable within an allelic series); in test [27], 7.14 upbm affinity estimate (log intensity, higher = more binding, comparable within an allelic series). For the same sequence, the binding signal is 10.4 upbm affinity estimate (log intensity, higher = more binding, comparable within an allelic series) in test [19]; 7.04 upbm affinity estimate (log intensity, higher = more binding, comparable within an allelic series) in test [22]; 7.08 upbm affinity estimate (log intensity, higher = more binding, comparable within an allelic series) in test [28].

For the sequence AAGTAAAC, the binding signal in test [1] was 9.37 upbm affinity estimate (log intensity, higher = more binding, comparable within an allelic series); in [2] it was 9.73 upbm affinity estimate (log intensity, higher = more binding, comparable within an allelic series).

Take ACGCATTA: the binding signal in test [1] is 10.4 upbm affinity estimate (log intensity, higher = more binding, comparable within an allelic series); in test [5], 11.2 upbm affinity estimate (log intensity, higher = more binding, comparable within an allelic series); in test [29] it was 11.6 upbm affinity estimate (log intensity, higher = more binding, comparable within an allelic series); in test [12], 11.2 upbm affinity estimate (log intensity, higher = more binding, comparable within an allelic series); in test [13], 11.2 upbm affinity estimate (log intensity, higher = more binding, comparable within an allelic series); in test [30], 10.9 upbm affinity estimate (log intensity, higher = more binding, comparable within an allelic series).

As for CTAATGGA, in test [1], the binding signal is 11.7 upbm affinity estimate (log intensity, higher = more binding, comparable within an allelic series).

For the sequence CCCTTCCG, the binding signal is 8.08 upbm affinity estimate (log intensity, higher = more binding, comparable within an allelic series) in test [1]; 9.79 upbm affinity estimate (log intensity, higher = more binding, comparable within an allelic series) in [4]; 8.37 upbm affinity estimate (log intensity, higher = more binding, comparable within an allelic series) in test [2]; 9.35 upbm affinity estimate (log intensity, higher = more binding, comparable within an allelic series) in test [31]; 8.15 upbm affinity estimate (log intensity, higher = more binding, comparable within an allelic series) in test [7]; 9.96 upbm affinity estimate (log intensity, higher = more binding, comparable within an allelic series) in test [10]. Besides, the binding signal is 10 upbm affinity estimate (log intensity, higher = more binding, comparable within an allelic series) in test [15]; 10 upbm affinity estimate (log intensity, higher = more binding, comparable within an allelic series) in test [21]; 9.49 upbm affinity estimate (log intensity, higher = more binding, comparable within an allelic series) in [32].

For GCCATTAA, the binding signal in test [1] was 11.8 upbm affinity estimate (log intensity, higher = more binding, comparable within an allelic series); in test [3], 10.1 upbm affinity estimate (log intensity, higher = more binding, comparable within an allelic series); in test [5], 12.9 upbm affinity estimate (log intensity, higher = more binding, comparable within an allelic series); in test [2] it was 12.3 upbm affinity estimate (log intensity, higher = more binding, comparable within an allelic series); in [6], 11.9 upbm affinity estimate (log intensity, higher = more binding, comparable within an allelic series); in [33], 12.3 upbm affinity estimate (log intensity, higher = more binding, comparable within an allelic series). For the same sequence, the binding signal in [7] was 11.6 upbm affinity estimate (log intensity, higher = more binding, comparable within an allelic series); in [8] it was 10 upbm affinity estimate (log intensity, higher = more binding, comparable within an allelic series); in [11], 12.2 upbm affinity estimate (log intensity, higher = more binding, comparable within an allelic series); in test [12], 13 upbm affinity estimate (log intensity, higher = more binding, comparable within an allelic series); in test [13] it was 12.8 upbm affinity estimate (log intensity, higher = more binding, comparable within an allelic series); in test [16] it was 12.2 upbm affinity estimate (log intensity, higher = more binding, comparable within an allelic series). For the same sequence, the binding signal in [17] was 12 upbm affinity estimate (log intensity, higher = more binding, comparable within an allelic series); in test [18], 10.9 upbm affinity estimate (log intensity, higher = more binding, comparable within an allelic series); in [20], 8.78 upbm affinity estimate (log intensity, higher = more binding, comparable within an allelic series); in test [23], 12.2 upbm affinity estimate (log intensity, higher = more binding, comparable within an allelic series).

Source of the values: PMC11006913.
